From PubChem BioAssay (NCATS)
Values joined by “and” are separate entries in the source; they are usually repeats but may differ in a detail not shown here. Equal values may be shown once. Records with an inconclusive call do not appear. Active and inactive are the calls of the source. Unless noted, calls come from the whole dose curve; as a rule, active = well fitted curve in the direction sought with a large enough effect; inconclusive = small, poorly fitted or top-dose-only effect, or another doubt; inactive = no such curve, though single readings can be large; an effect the other way counts as inactive or inconclusive.

How the values were obtained:
[1] = Cell Viability - Hek293 (AID 427;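 active = compounds whose dose-response curve shows a full or clear partial loss of cell viability, called from curve shape rather than a numeric limit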;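 note: potency is the fitted concentration of half-maximal effect; cells exposed to compound for 40 hours at 37 °C before reading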); details: qHTS
Summary of the method: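 qHTS, human embryonic kidney (adenovirus-transformed) cells; 40 hr cpd, 37 °C; CellTiter-Glo ATP luminescence. Norm: DMSO = 0, 100 uM tamoxifen = 100% inhibition. Hill-fit AC50.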

[2] = Cell Viability - SK-N-SH (AID 435; calls by dose curve;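 note: potency is the fitted concentration of half-maximal effect; compound exposure lasted 40 h at 37 °C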); details: SK-N-SH neuroblastoma cell viability qHTS
Summary of the method: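 SK-N-SH neuroblastoma cells (1500/well) treated 40 h at 37 °C in complete medium; viability read as cellular ATP by CellTiter-Glo luminescence. Normalized to DMSO and 100 uM tamoxifen; AC50 from Hill fits of qHTS concentration-response.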

[3] = Cell Viability - N2a (AID 540); details: N2a mouse neuroblastoma cell viability; activity change, negative = cytotoxicity: at 92.2 µM (top of the series); note: nearly all actives have a fitted effect of over 45% in size; note: potency is the fitted concentration of half-maximal effect;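 for activity change, negative = cytotoxicity: plate controls were DMSO alone for no effect and tamoxifen control for full effect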
Summary of the method: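 First, 1500 N2a cells per well incubate 5 hr at 37 °C; next, compounds are added and incubated 40 hr at 37 °C; finally CellTiter-Glo is added and luminescence read after 20 min, with AC50 derived by Hill modeling.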

[4] = Cell Viability - SH-SY5Y (AID 544); details: SH-SY5Y neuroblastoma cell viability; viability change, negative = cytotoxic: at 92.2 µM (top of the series); note: nearly all actives have a fitted effect of over 55% in size; note: potency is the fitted concentration of half-maximal effect;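 for viability change, negative = cytotoxic: 0% = DMSO alone and -100% = 100 µM tamoxifen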
Summary of the method: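 Cytotoxicity is scored as a concentration-dependent fall in intracellular ATP in human SH-SY5Y cells treated 40 hr in complete culture medium. Potency is expressed as AC50 from a Hill equation fit.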

[5] = Cell Viability - Renal Proximal Tubule (AID 545); details: renal proximal tubule cells viability, primary cells of rat origin; activity change, negative = cytotoxicity: at 91.7 µM (top of the series); note: nearly all actives have a fitted effect of over 40% in size; note: potency is the fitted concentration of half-maximal effect;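 for activity change, negative = cytotoxicity: 0% = DMSO only and -100% = 100 µM tamoxifen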
Summary of the method: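 Rat renal proximal tubule primary cells, 1000/well, exposed to compounds for 40 hr at 37 °C in complete medium; cellular ATP read by CellTiter-Glo luminescence. AC50 from concentration-response fitted with standard Hill equation.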

[6] = Cell Viability - LYMP2-001 (AID 921); details: LYMP2-001 lymphoblastoid cell viability; series mostly up to 92.2 µM; note: nearly all actives have a fitted effect of over 70% in size; note: potency is the fitted concentration of half-maximal effect
Summary of the method: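 Human lymphoblastoid LYMP2-001 cells, 2500 per well, in complete medium, treated 24 h at 37 C. Viability from cellular ATP by CellTiter-Glo luminescence; AC50 from Hill-equation fits of qHTS concentration-response.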

[7] = MultiTox-Fluor Cytotoxicity Assay - LYMP1-002 - Dead Cells (AID 960); details: LYMP1-002 lymphoblastoid cells, dead-cell protease fluorescence; series mostly up to 46.1 µM; note: nearly all actives have a fitted effect of over 60% in size; note: potency is the fitted concentration of half-maximal effect
Summary of the method: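 Acute cytotoxicity in a human lymphoblastoid line is scored as rising dead-cell protease signal after 16 hr exposure at 37 C, measured fluorometrically (485/520).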

[8] = Cell Viability - LYMP2-005 (AID 967); details: LYMP2-005 lymphoblastoid cell viability; series mostly up to 92.2 µM; note: potency is the fitted concentration of half-maximal effect
Summary of the method: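 Human lymphoblastoid LYMP2-005 cells, 2,500 per well in complete medium, rested 5 h at 37C then compound-treated 24 h at 37C. Intracellular ATP read by CellTiter-Glo luminescence after 30 min at room temperature; AC50 from Hill-equation fits of concentration-response data.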

[9] = Cell Viability - LYMP2-009 (AID 968); details: LYMP2-009 lymphoblastoid cell viability; series mostly up to 92.2 µM; note: nearly all actives have a fitted effect of over 55% in size; note: potency is the fitted concentration of half-maximal effect
[10] = Cell Viability - LYMP2-015 (AID 971); details: LYMP2-015 lymphoblastoid cell viability; series mostly up to 92.2 µM; note: nearly all actives have a fitted effect of over 55% in size; note: potency is the fitted concentration of half-maximal effect
Summary of the method: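 Acute toxicity was scored as a concentration-dependent drop in intracellular ATP in lymphoblastoid cells after 24 hr compound exposure in complete medium. Detection used CellTiter-Glo luciferase luminescence.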

[11] = Cell Viability - LYMP2-017 (AID 972); details: LYMP2-017 lymphoblastoid cell viability; series mostly up to 92.2 µM;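 note: cells exposed to compound for 24 hours at 37 °C; nearly all actives have a fitted effect of over 55% in size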; note: potency is the fitted concentration of half-maximal effect; for activity change, negative = cytotoxicity: % is set by controls: 0 for no effect and ±100 for the full control effect
Summary of the method: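 Steps: plate 2500 lymphoblastoid cells per well; incubate 5 hr at 37 C; add compound across a concentration series and incubate 24 hr at 37 C; add CellTiter-Glo and read luminescence after 30 min at room temperature; fit Hill curves for AC50.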

[12] = Cell Viability - LYMP2-019 (AID 973); details: LYMP2-019 lymphoblastoid cell line viability; series mostly up to 92.2 µM; note: nearly all actives have a fitted effect of over 55% in size; note: potency is the fitted concentration of half-maximal effect;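 for activity change, negative = cytotoxicity: 0% = DMSO alone and full effect = 92 µM tetraoctylammonium bromide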
Summary of the method: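 Cells plated at 2500/well and allowed 5 hr at 37 C before compound addition. After 24 hr incubation, CellTiter-Glo reagent was added, plates sat 30 min at room temperature, and luminescence was recorded.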

[13] = Cell Viability - LYMP2-010 (AID 981); details: LYMP2-010 lymphoblastoid cell viability, qHTS; series mostly up to 92.2 µM; note: potency is the fitted concentration of half-maximal effect
Summary of the method: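 Acute toxicity is scored as a concentration-dependent loss of cellular ATP in human lymphoblastoid cells after 24 hr compound exposure in complete medium. Tetraoctylammonium bromide is the positive control.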

[14] = qHTS assay for small molecule agonists of retinoid X receptor alpha signaling (AID 588544; calls by dose curve; note: potency is the fitted concentration of half-maximal effect); details: HEK293T RXRa-UAS-bla, beta-lactamase reporter, 18 h; 530 nm emission
[15] = target: Retinoic acid receptor RXR-alpha (Homo sapiens) (UniProt P19793); experiment: as above; details: HEK293T RXRa-UAS-bla, beta-lactamase reporter, 18 h; series mostly up to 76.7 µM
[16] = target: Thyroid hormone receptor beta (Homo sapiens) (UniProt P10828); experiment: qHTS assay for small molecule agonists of thyroid hormone receptor beta signaling (AID 588545; calls by dose curve); details: TR-UAS-bla GripTite HEK 293, beta-lactamase ratio, agonist mode, 18 h; series mostly up to 76.7 µM
Summary of the method: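 Agonist activity was read as beta-lactamase CCF4 fluorescence (405 ex, 460/530 em), scaled between DMSO (0%) and 10 nM T3 (100%), then Hill-fitted for EC50 and efficacy. HEK 293 TR-UAS-bla cells in 2% charcoal/dextran FBS medium were exposed 18 h at 37 C.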

[17] = qHTS assay for small molecule disruptors of the mitochondrial membrane potential - 1 hr assay (AID 651754; calls by dose curve; note: nearly all actives have a fitted effect of over 35% in size; note: potency is the fitted concentration of half-maximal effect); details: series mostly up to 92.2 µM
Summary of the method: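 Steps: seed HepG2 cells and let attach overnight; pin-transfer compound or vehicle; incubate 1 hr at 37C; add Mito-MPS dye for 30 min; read two-channel fluorescence for monomer and aggregate forms.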

[18] = qHTS assay for small molecule disruptors of the mitochondrial membrane potential - 5 hr assay (AID 651755; calls by dose curve; note: nearly all actives have a fitted effect of over 40% in size; note: potency is the fitted concentration of half-maximal effect); details: JC-1-type ratio dye; series mostly up to 92.2 µM
Summary of the method: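 HepG2 cells, attached overnight at 37C, were exposed to compound or DMSO for 5 hr at 37C, 5% CO2. Mito-MPS dye was then added for 30 min, and fluorescence read at 490/535 nm (monomers) and 540/590 nm (aggregates).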

[19] = qHTS assay for small molecule agonists of the antioxidant response element (ARE) signaling pathway measured by Nrf2-dependant transcriptional activity (AID 720636; active = well fitted curve in the direction sought with a large enough effect in the repeat runs; an effect the other way counts as inactive or inconclusive; note: potency is the fitted concentration of half-maximal effect); details: ARE-luc HepG2, Nrf2 luciferase reporter, 16 h; series mostly up to 92.4 µM
Summary of the method: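 Attachment 6 hr at 37 C, then compound versus DMSO vehicle for 16 hr in ARE-luc HepG2 cells (1% dialyzed FBS); luminescence recorded 30 min after ONE-Glo addition at room temperature.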

[20] = target: Nuclear receptor subfamily 1 group I member 2 (Rattus norvegicus) (UniProt Q9R1A7); experiment: qHTS assay for small molecule activators of the rat pregnane X receptor (rPXR) signaling pathway (AID 651751; call rule not given here; note: 0% is about no effect); details: rPXR reporter cells, luciferase (One-Glo), 24 h
Sequence of Nuclear receptor subfamily 1 group I member 2 (Rattus norvegicus) (Q9R1A7 whole entry, looked up): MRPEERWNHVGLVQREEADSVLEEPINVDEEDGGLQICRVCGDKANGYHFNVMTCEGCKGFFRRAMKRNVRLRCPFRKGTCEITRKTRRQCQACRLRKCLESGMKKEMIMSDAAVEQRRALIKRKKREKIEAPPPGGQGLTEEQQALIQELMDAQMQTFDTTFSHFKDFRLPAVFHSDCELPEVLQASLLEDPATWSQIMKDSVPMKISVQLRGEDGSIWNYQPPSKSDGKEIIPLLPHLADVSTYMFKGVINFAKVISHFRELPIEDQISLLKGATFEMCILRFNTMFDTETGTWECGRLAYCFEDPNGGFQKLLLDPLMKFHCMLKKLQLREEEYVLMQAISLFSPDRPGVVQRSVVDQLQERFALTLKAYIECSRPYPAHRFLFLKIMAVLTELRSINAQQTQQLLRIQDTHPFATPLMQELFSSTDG

Sequence of Retinoic acid receptor RXR-alpha (Homo sapiens) (P19793 whole entry, looked up): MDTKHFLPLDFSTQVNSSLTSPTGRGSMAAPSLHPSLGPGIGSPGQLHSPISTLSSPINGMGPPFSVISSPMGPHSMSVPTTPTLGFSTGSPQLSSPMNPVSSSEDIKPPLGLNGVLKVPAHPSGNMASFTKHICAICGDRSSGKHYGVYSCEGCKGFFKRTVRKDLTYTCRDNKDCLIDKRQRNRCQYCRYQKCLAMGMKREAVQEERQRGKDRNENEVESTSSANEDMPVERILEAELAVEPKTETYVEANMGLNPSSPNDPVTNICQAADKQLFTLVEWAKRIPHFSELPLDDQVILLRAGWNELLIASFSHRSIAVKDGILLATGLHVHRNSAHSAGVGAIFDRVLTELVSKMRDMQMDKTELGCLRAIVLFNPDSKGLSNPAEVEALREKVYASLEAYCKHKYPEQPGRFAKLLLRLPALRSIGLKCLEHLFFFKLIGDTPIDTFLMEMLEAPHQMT
Sequence of Thyroid hormone receptor beta (Homo sapiens) (P10828 whole entry, looked up): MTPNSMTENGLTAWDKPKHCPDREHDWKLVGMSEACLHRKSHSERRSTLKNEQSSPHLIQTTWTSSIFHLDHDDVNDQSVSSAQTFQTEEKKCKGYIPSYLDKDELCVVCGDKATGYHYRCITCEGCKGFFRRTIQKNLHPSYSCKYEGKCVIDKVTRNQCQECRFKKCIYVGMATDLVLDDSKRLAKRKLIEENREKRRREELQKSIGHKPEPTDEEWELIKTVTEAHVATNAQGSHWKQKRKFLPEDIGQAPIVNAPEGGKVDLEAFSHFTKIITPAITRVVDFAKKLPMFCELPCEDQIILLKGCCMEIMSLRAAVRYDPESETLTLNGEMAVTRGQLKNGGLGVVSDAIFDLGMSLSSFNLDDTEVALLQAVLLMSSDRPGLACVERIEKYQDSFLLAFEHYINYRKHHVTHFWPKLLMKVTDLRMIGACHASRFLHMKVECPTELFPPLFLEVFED

Cc1ccc(S(N)(=O)=O)cc1
-3.23% and -4.03%: max response [14]
inactive: Potency [1] > 92 µM | Potency [2] > 92 µM | activity change, negative = cytotoxicity [3] -12.6% | Potency [4] | Potency [5] | Potency [6] | Potency [7] | Potency [8] | Potency [9] | Potency [10] | Potency [11] | Potency [12] | Potency [13] | Potency [15] | Potency [16] | Potency [17] | Potency [18] | Potency [19] | max response [20] -1.87% and 3.62%

O=[N+]([O-])c1cc(Cl)c(Cl)c(Cl)c1Cl
active: Potency [4] 31.6 µM | Potency [7] 25.1 µM | Potency [19] 37.6 µM
inactive: activity change, negative = cytotoxicity [3] -28% | Potency [5] | Potency [6] | Potency [8] | Potency [16] | Potency [17] | Potency [18] | max response [20] 0.233%

O=[N+]([O-])c1cccc(I)c1
inactive: Potency [1] > 92 µM | Potency [2] > 92 µM | activity change, negative = cytotoxicity [3] -10.4% | Potency [4] | Potency [5] | Potency [6] | Potency [7] | Potency [8] | Potency [9] | Potency [10] | Potency [11] | Potency [12] | Potency [13] | Potency [15] | Potency [16] | Potency [17] | Potency [18] | Potency [19] | max response [20] -1.98%
-0.727%: max response [14]

S=C(NC1CCCCC1)NC1CCCCC1
inactive: Potency [4] | Potency [5] | Potency [6] | Potency [7] | Potency [8] | Potency [9] | Potency [10] | Potency [11] | Potency [12] | Potency [13] | Potency [15] | Potency [16] | Potency [18] | Potency [19] | max response [20] 8.83%
active: Potency [3] 31.6 µM
7.4%: max response [14]

O=C(O)/C=C/c1ccc(/C=C/C(=O)O)cc1
9.62%: max response [14]
inactive: Potency [1] > 92 µM | Potency [2] > 92 µM | activity change, negative = cytotoxicity [3] -20.9% | Potency [4] | Potency [5] | Potency [6] | Potency [7] | Potency [8] | Potency [9] | Potency [10] | Potency [11] | Potency [12] | Potency [13] | Potency [15] | Potency [17] | Potency [18] | Potency [19] | max response [20] 0.0892%

Oc1cc(Cl)cc(Cl)c1Cl
0.211%: max response [14]
active: Potency [3] 31.6 µM
inactive: Potency [5] | Potency [6] | Potency [7] | Potency [8] | Potency [10] | Potency [11] | Potency [12] | Potency [13] | Potency [15] | Potency [16] | Potency [19] | max response [20] 0.309%

CC(=O)OC(C(=O)c1ccccc1)c1ccccc1 (stereo not drawn)
-6.96%: max response [14]
inactive: Potency [1] > 92 µM | Potency [2] > 92 µM | activity change, negative = cytotoxicity [3] -7.31% | Potency [4] | Potency [5] | Potency [6] | Potency [7] | Potency [8] | Potency [9] | Potency [10] | Potency [11] | Potency [12] | Potency [13] | Potency [15] | Potency [16] | Potency [18] | Potency [19] | max response [20] 1.59%

O=C1c2ccccc2C(=O)C1(O)O
inactive: Potency [7] | Potency [9] | Potency [11] | Potency [15] | Potency [16] | Potency [18] | Potency [19] | max response [20] 1%
active: activity change, negative = cytotoxicity [3] -94.6% | Potency [5] 1.58 µM
5.07%: max response [14]

CCCCCCCCOc1ccc(C(=O)O)cc1
active: Potency [15] 39.8 µM
-15.5%: max response [14]
inactive: Potency [1] > 92 µM | Potency [2] > 92 µM | activity change, negative = cytotoxicity [3] -7.43% | Potency [4] | Potency [5] | Potency [6] | Potency [7] | Potency [8] | Potency [9] | Potency [10] | Potency [11] | Potency [12] | Potency [13] | Potency [16] | Potency [17] | Potency [18] | Potency [19] | max response [20] 13.3%

O=C(OCC1CO1)C1CCCCC1C(=O)OCC1CO1 (stereo not drawn)
inactive: activity change, negative = cytotoxicity [3] 2.77% | Potency [5] | Potency [17] | Potency [18] | max response [20] 1.33%
active: Potency [4] 25.1 µM | Potency [13] 50.1 µM

c1ccc(SCCSc2ccccc2)cc1
inactive: Potency [1] > 92 µM | Potency [2] > 92 µM | activity change, negative = cytotoxicity [3] 8.64% | Potency [4] | Potency [5] | Potency [6] | Potency [7] | Potency [8] | Potency [9] | Potency [10] | Potency [11] | Potency [12] | Potency [13] | Potency [15] | Potency [16] | Potency [18]
-9.01%: max response [14]

CN(C)c1ccc(C(=N)c2ccc(N(C)C)cc2)cc1
active: Potency [3] 31.6 µM | Potency [4] 10 µM | Potency [6] 31.6 µM | Potency [7] 15.8 µM
inactive: Potency [8] | Potency [16]

Nc1ccc(N)c(Cl)c1
15.5%: max response [14]
active: viability change, negative = cytotoxic [4] -99% | Potency [17] 7.5 µM | Potency [18] 10.6 µM
inactive: activity change, negative = cytotoxicity [3] 3.89% | Potency [7] | Potency [8] | Potency [11] | Potency [12] | Potency [15] | Potency [16] | max response [20] -1.32%

Brc1cc(Br)c(Oc2cc(Br)c(Br)cc2Br)cc1Br
inactive: Potency [1] > 92 µM | Potency [2] > 92 µM | Potency [4] | Potency [5] | Potency [6] | Potency [7] | Potency [8] | Potency [9] | Potency [10] | Potency [11] | Potency [12] | Potency [13] | Potency [16] | Potency [17] | Potency [18] | Potency [19] | max response [20] -2.15%

C=CC(=O)OCCCCCCOC(=O)C=C
3.42%: max response [14]
inactive: Potency [15] | Potency [16] | Potency [17] | Potency [18] | Potency [19] | max response [20] -2.77% and -1.84%
active: Potency [2] 50.2 µM | activity change, negative = cytotoxicity [3] -110% | viability change, negative = cytotoxic [4] -98.1% | Potency [6] 31.6 µM | Potency [7] 31.6 µM | Potency [8] 39.8 µM | Potency [9] 39.8 µM | Potency [10] 39.8 µM | Potency [11] 39.8 µM | Potency [12] 50.1 µM | Potency [13] 39.8 µM
